The results in this text go back to PubChem BioAssay.

A short description of assay [1]: growth inhibition of DIPG glioma cells, dose response, cell-based, SU-DIPG-XVII, MIPE5.0, CellTiter-Glo, qHTS (AID 1347060).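 For AC50: cells exposed to compound for 48 hours before viability readout.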 As to conditions: SU-DIPG-XVII viability, CellTiter-Glo ATP luminescence.
Assay [2] in a line: growth inhibition of DIPG glioma cells, dose response, cell-based, SU-DIPG-XIII, MIPE4.0, CellTiter-Glo, qHTS (AID 1347061; cut-off not given, nearly all actives have AC50 up to about 37 µM;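 note: cells exposed to compound for 48 hours before readout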). As to conditions: SU-DIPG-XIII viability, CellTiter-Glo ATP luminescence. Background: Cellular ATP, detected with luciferase, serves as a proxy for viable cell number.
A short description of assay [3]: growth inhibition of DIPG glioma cells, dose response, cell-based, JHH-DIPG-1, MIPE4.0, CellTiter-Glo, qHTS (AID 1347062; cut-off not given, nearly all actives have AC50 up to about 27 µM;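 for AC50: cells exposed to compound for two days before readout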). The conditions noted are these: JHH-DIPG-1 viability, CellTiter-Glo ATP luminescence.
The nature of assay [4]: growth inhibition of DIPG glioma cells, dose response, cell-based, SU-DIPG-IV, MIPE4.0, CellTiter-Glo, qHTS (AID 1347063; cut-off not given, nearly all actives have AC50 up to about 30 µM;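 note: compound exposure lasted 48 hours before the viability readout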). As to conditions: SU-DIPG-IV viability, CellTiter-Glo ATP luminescence.
A short description of assay [5]: growth inhibition of DIPG glioma cells, dose response, cell-based, SU-DIPG-XIII, MIPE5.0, CellTiter-Glo, qHTS (AID 1347064; cut-off not given, nearly all actives have AC50 up to about 23 µM;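 for AC50: cells exposed to compound for 48 hours before the viability read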). The conditions noted are these: SU-DIPG-XIII viability, CellTiter-Glo ATP luminescence.
The nature of assay [6]: viability loss in pontine glioma line – cell-based, SU-DIPG-XXV, MIPE5.0, CellTiter-Glo, qHTS, dose response (AID 1347065).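 Note: cells exposed to compound for 48 hours before ATP readout.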 As to conditions: CellTiter-Glo ATP luminescence.
Assay [7] can be described thus: JHH-DIPG-1 glioma cell viability, MIPE5.0 library, CellTiter-Glo luminescence, qHTS (AID 1347067).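 Note: cells exposed to compound for 48 hours before readout.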 The conditions noted are these: JHH-DIPG-1 glioma viability, CellTiter-Glo ATP luminescence.
A short description of assay [8]: modifiers of HSF1 nuclear foci, imaging, Selleck Cancer Library (AID 1347162; in the data active = plate-normalised HSF1 focus index below about 0.46). As to conditions: human cells, at 10 µM; SSMD: measured here: HSF1 foci SSMD mean; cell count: measured here: cell number; plate-normalised HSF1 focus index: stronger effect = lower value.
Assay [9] is described as follows: SU-DIPG-VI glioma cell viability, MIPE4.0 library, CellTiter-Glo luminescence, qHTS (AID 1347066; cut-off not given, nearly all actives have AC50 up to about 30 µM;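 note: cells exposed to compound for 48 hours before readout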). As to conditions: CellTiter-Glo ATP luminescence.
Assay [10] can be described thus: SU-DIPG-XXV glioma cell viability, MIPE5.0 library, qHTS (AID 1347068; cut-off not given, nearly all actives have IC50 up to about 30 µM;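 for IC50: cells exposed to compound for 48 hours before viability readout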). Background: qHTS replaces the single test concentration by a dilution series.
Assay [11] can be described thus: sensitizers of A549 cells to miR-34 induction, primary screen, imaging, A549 dox-inducible miR-34, nuclei and caspase counts (AID 1347080;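 active = compounds whose cell count with miR-34 switched on is under 0.7 times the count with it off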). The conditions noted are these: A549 miR-34 inducible, Hoechst nuclei count, 48 h.
A short description of assay [12]: survival rescue of mitochondrial mutant cells in low glucose, primary screen, MELAS cybrids, Rieske KO mouse fibroblasts, CellTiter-Glo (AID 1508586;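 active = mean z-score across replicates of 1.96 or higher in either the MELAS or the Rieske mutant cell line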;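 note: z relative to plate mean and SD of compound and empty wells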).
Where [13] appears, read: stronger effect = lower value, cell number ratio, induced over uninduced.
Setting [14] is: measured here: relative caspase fold change +Dox/-Dox.
Setting [15] is: measured here: total cells with miR-34 induction, stronger effect = lower value.
Where [16] appears, read: measured here: total cells without miR-34 induction.
Where [17] appears, read: MELAS cybrid survival, CellTiter-Glo 48 h, stronger effect = higher value.
Where [18] appears, read: Rieske KO mouse fibroblast survival, CellTiter-Glo 72 h.

Results filed as inconclusive are left out. The source made the active and inactive calls. Unless noted, no cut-off is given here; in the data, nearly all actives have AC50 up to about 26 µM.

What is called AC50 is the midpoint of the concentration-response curve, whichever way the signal moves. With `CC(C)(C)c1[nH]cnc1/C=c1\[nH]c(=O)/c(=C/c2ccccc2)[nH]c1=O`, the AC50 in assay [1] is 37.2 nM (active); in [2] it was 42900 nM (active); in assay [3] it was 340 nM (active); in [4], 42900 nM (active); in [5], 166 nM (active); in assay [6], 46.8 nM (active). Moreover, the AC50 in assay [7] was 52.5 nM (active). The same compound yielded an SSMD in assay [8] of 2.69. In addition, the cell count in assay [8] stood at 7220. The plate-normalised HSF1 focus index in [8] is 1.17 (inactive).
Regarding `CC(C)c1noc(N2CCC(COc3ccc(-c4ccc(S(C)(=O)=O)cc4)nc3)CC2)n1`, the outcome in assay [1], in [2], in assay [3], in assay [4], in [5] and in [9] was inactive. The outcome in [7] and in assay [10] was inactive. Besides, the fold change in assay [11] (setting [13]) is 0.733 (inactive); in [11] (setting [14]), 1.55. Further, the cell count in [11] (setting [15]) turned out to be 5110; in [11] (setting [16]) it was 6980. Moreover, the figures for the z-score in [12] (setting [17]) and in assay [12] (setting [18]) were -0.22 (inactive) and 0.941, respectively.
With `NC(=O)c1cnc(-c2ccc(C3(N)CCC3)cc2)c(-c2ccccc2)c1`, the result in assay [1], in assay [2], in assay [3], in assay [4], in assay [5] and in assay [10] was inactive.
As to `C=Cc1c(C)c2cc3nc(cc4[nH]c(cc5nc(cc1[nH]2)C(C)=C5CCC(=O)O)c(CCC(=O)OC)c4C)[C@@]1(C)C3=CC=C(C(=O)OC)[C@H]1C(=O)OC`, the AC50 in assay [1] is 11800 nM (active); in [2], 743 nM (active); in [3], 66.2 nM (active); in assay [4], 105 nM (active); in [5], 9340 nM (active); in [9], 14800 nM (active).
Consider `COc1ccc(CCN2CCN(CCCc3ccccc3)CC2)cc1OC`, for which the compound was called inactive in assay [1], in assay [2], in [3], in [4], in [5] and in assay [9]. The call in [7] and in assay [10] was inactive. In [8], this compound returned an SSMD of 3.93. The compound further returned a cell count in [8] of 6890. The plate-normalised HSF1 focus index in assay [8] was 1.24 (inactive).
With `O=C1NC(=O)/C(=C\c2ccc(-c3ccc(F)cc3)o2)S1`, the compound was called inactive in [1], in [2], in [3], in assay [4], in assay [5] and in [9]. Further, the compound was classed as inactive in assay [10].
Usually IC50 stands for the concentration needed to halve the response being measured. As to `CC(C)c1cc(C(=O)N2Cc3ccc(CN4CCN(C)CC4)cc3C2)c(O)cc1O`, the AC50 in [1] is 468 nM (active); in [2], 1180 nM (active); in [3], 296 nM (active); in assay [4], 526 nM (active); in assay [5], 742 nM (active); in assay [6], 525 nM (active). The AC50 in assay [7] was 661 nM (active). In [10], the IC50 is 1480 nM (active). For the same compound, the fold change is 0.888 (inactive) in [11] (setting [13]) and 0.921 in assay [11] (setting [14]). In addition, the results for the cell count in [11] (setting [15]) and in assay [11] (setting [16]) were 1780 and 2010, respectively. Further, the values for the z-score in assay [12] (setting [17]) and in [12] (setting [18]) were 2.68 (active) and -0.499, respectively.
For the compound `CCc1c(O)cc(O)c(C(=O)c2ccc(OCCN3CCOCC3)c(OC)c2)c1CC(=O)N(CCOC)CCOC`, the AC50 in assay [1] is 235 nM (active); in assay [2], 3320 nM (active); in assay [3], 372 nM (active); in [4], 1320 nM (active); in [5], 833 nM (active); in assay [6] it was 742 nM (active). In addition, the AC50 in [7] was 742 nM (active). Besides, the compound was called inactive in assay [10]. Further, the fold change in assay [11] (setting [13]) is 1.03 (inactive); in [11] (setting [14]), 0.454. Moreover, the figures for the cell count in assay [11] (setting [15]) and in assay [11] (setting [16]) were 3640 and 3520, respectively. Further, the figures for the z-score in assay [12] (setting [17]) and in [12] (setting [18]) were -0.316 (inactive) and 0.722, respectively.
